In the assay the test system is Plasmodium falciparum NF54. In words: growth inhibition relative to untreated control; higher = more inhibition. Particulars: 72 h. The procedure, abridged:
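Growth inhibition was measured by SYBR Green fluorescence, normalised to untreated wells and corrected for background from uninfected erythrocytes. The parasites were P. falciparum NF54 ring stages (1% hematocrit, 1% parasitemia) exposed to single 5 μM or 1 μM doses of test compounds for 72 h at 37 °C, in either minimal RPMI or minimal RPMI containing 2.2 μM folate, 7.3 μM pABA, 7.3 μM pHBA, 111 μM tyrosine, 90 μM phenylalanine and tryptophan.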

[1] abbreviates: 1 µM, MM + chorismate end-products (CM screening medium).
Setting [2] is: 5 µM, MM + chorismate end-products (CM screening medium).

Molecules are shown by their SMILES. A value given as a limit tells only on which side of the number the result lay.

For `CC(C)(C)OC(=O)N1CCC(Cn2nc(-c3cnc4ccccc4c3)c3c(N)ncnc32)CC1`, the growth inhibition reads like this: under setting [1], greater than 100%; (1 µM, minimal medium (MM)) less than 0%; under setting [2], 64.1%; (5 µM, minimal medium (MM)) 52.3%.
Take `Cc1cc(OCC(=O)Nc2ccc(C(C)C)cc2)n(C)c(=O)c1C#N`: the growth inhibition turned out to be 18.1% under setting [1]; 33% (1 µM, minimal medium (MM)); 18.4% under setting [2]; 21% (5 µM, minimal medium (MM)).
As to `Cc1nnc(NCc2cccc(Cl)c2)c2ccccc12`, the growth inhibition runs as follows: under setting [1], 37.2%; (1 µM, minimal medium (MM)) 4.12%; under setting [2], 4.67%; (5 µM, minimal medium (MM)) less than 0%.
Turning to `COc1cc(CN2CCC3(C=Cc4ccccc43)CC2)cc2c1OCO2`, the growth inhibition runs as follows: under setting [1], greater than 100%; (1 µM, minimal medium (MM)) less than 0%; under setting [2], less than 0%; (5 µM, minimal medium (MM)) 8.3%.
With `Cc1cnc(N2CCN[C@@H](Cc3ccccc3)C2)nc1Oc1ccc(-n2ccnc2)cc1`, the growth inhibition was found to be 93.8% under setting [1]; 92.3% (1 µM, minimal medium (MM)); 99.9% under setting [2]; 98.2% (5 µM, minimal medium (MM)).
The matching figures for `COc1ccc(-c2nn(C(C)C)c3ncnc(N)c23)cc1OC`: 86.7%, 81.7%, 97.3% and 90.9%.
In the case of `CS(=O)(=O)N1CCC(CCn2nc(Cc3cccc4ccccc34)c3c(N)ncnc32)CC1`, the growth inhibition was less than 0% under setting [1]; 24.3% (1 µM, minimal medium (MM)); 41.3% under setting [2]; less than 0% (5 µM, minimal medium (MM)).
Regarding `O=C(c1ccc(NCCO)cc1)C1C[C@H]1c1ccc(Cl)cc1` (some centres undefined), the growth inhibition by setting is: under setting [1], 71%; (1 µM, minimal medium (MM)) 98.1%; under setting [2], 91.8%; (5 µM, minimal medium (MM)) 89%.
The matching figures for `Cc1[nH]c2cc(F)cc(F)c2c(=O)c1-c1ccc(Oc2ccc(OC(F)(F)F)cc2)cc1`: 98.6%, 97.7%, 87.3% and greater than 100%.
For the compound `CCCn1c(NC(=O)c2ccc3ccccc3n2)nc2ccccc21`, the growth inhibition by setting is: under setting [1], 38.2%; (1 µM, minimal medium (MM)) 20.1%; under setting [2], 86.1%; (5 µM, minimal medium (MM)) 85%.
`C[C@@H]1[C@H](O)[C@@H](C)/C=C/C=C/C=C/C=C/C=C/C=C/C=C/[C@H](O[C@@H]2O[C@H](C)[C@@H](O)[C@H](N)[C@@H]2O)C[C@@H]2O[C@](O)(C[C@@H](O)C[C@@H](O)[C@H](O)CC[C@@H](O)C[C@@H](O)CC(=O)O[C@H]1C)C[C@H](O)[C@H]2C(=O)O`: the growth inhibition by setting is: under setting [1], 86.2%; (1 µM, minimal medium (MM)) 89.8%; under setting [2], greater than 100%; (5 µM, minimal medium (MM)) 97.9%.
